Compound activity deposited in PubChem by National Center for Advancing Translational Sciences (NCATS).
Most compounds without a hit are left out; they make up all but 11% or so of the library.
ALDH1A1 block = blocks purified human ALDH1A1 activity | 220,000 tested, 7.3% active | AID 1030 | Purified ALDH1A1, NADH fluorescence, propionaldehyde substrate | P00352 | Potency, µM (top dose mostly 75.3 µM), for the others: at the highest dose activity, negative = inhibition, usual class: inhibitors;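 also: potency is read from the fitted curve at half-maximal effect; plate controls were no enzyme wells and a reference inhibitor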
PNC assembly inh = inhibitors of perinucleolar compartment assembly | activity change (PNC), negative = inhibition, % at 10 µM | 140,000 tested, 3.1% active | PC3M PTB-GFP, PNC prevalence imaging, 16 h; hits give low values;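 active = readout at or below -70, meaning at least 70% loss of cells showing the perinucleolar compartment, a nuclear body marking cancer cells; inconclusive = readout between -30 and a set limit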;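 also: plate controls were DMSO wells for no effect and camptothecin positive control wells for full effect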
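Read-out is percentage of cells bearing a perinucleolar compartment, from automated 20x imaging of fixed, Hoechst-stained PC3M PTB-GFP cells. Cells were seeded 4 h, then exposed 16 h to compound (23 nl of library stock) in duplicate plates.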
HPGD inh = inhibitors of human 15-hydroxyprostaglandin dehydrogenase (HPGD); P15428; purified HPGD, NADH fluorescence kinetic, PGE2 substrate; Potency, µM, for the others: at the top dose activity change, negative = inhibition, actives largely listed as inhibitors; 150,000 tested, 4.3% active; AID 894; also: potency is read from the fitted curve at half-maximal effect
Target sequence (P15428 whole entry, looked up): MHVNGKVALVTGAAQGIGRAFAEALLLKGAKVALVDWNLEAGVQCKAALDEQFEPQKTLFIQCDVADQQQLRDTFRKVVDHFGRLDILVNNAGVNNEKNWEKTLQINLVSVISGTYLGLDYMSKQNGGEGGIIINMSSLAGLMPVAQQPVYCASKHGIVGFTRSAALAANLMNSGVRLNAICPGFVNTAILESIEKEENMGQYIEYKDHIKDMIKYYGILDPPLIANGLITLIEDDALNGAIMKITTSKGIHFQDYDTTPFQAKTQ
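NADH formation kinetics: reaction with 30 uM PGE2 and 1 mM NAD+ (final), 20 nM enzyme, Tris-HCl pH 8 with Tween 20, after 15 min compound preincubation at room temperature. Fluorescence change, last versus first of five reads.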
Numbers without * were called inactive; i = inactive; ? = inconclusive; . = no result shown; [ ] = dose if it differs, or a comment. Unless noted, calls follow the shape of the dose curve; as a rule, active = well fitted inhibition curve with a large enough effect (not every such curve was filed as active); inconclusive = small, poorly fitted or top-dose-only effect, or another doubt; inactive = no such curve, though single readings can be large or run the other way. Unless noted, % is scaled to controls: 0 for no effect and ±100 for the full control effect.

SMILES	ALDH1A1 block	PNC assembly inh	HPGD inh
N#CC1=C(SCC(N)=O)NC(=O)CC1c1ccccc1Cl (configuration not stated)	20µM*	8.8	-4.0%
COc1ccc(N(CCC#N)S(=O)(=O)c2cccc3nsnc23)cc1	7.7%	?	-16.3%
O=C(CSc1n[nH]c(=O)n1-c1ccc2c(c1)OCCO2)Nc1ccccc1	5.7%	.	.
COc1nc(C)nc2c1sc1nc3c(cc12)COC(C)(C)C3	?	28.0	?
Cc1nn(-c2ccccc2)c2c1C(=O)N(c1ccccc1)C(=O)C(C)(C)C2	12.6µM*	28.7	-20.5%
CC(=O)CSc1nc(N)c(C#N)c(-c2cccs2)c1C#N	?	-20.2	-19.3%
CCOC(=O)Cc1sc(N)nc1C	-0.1%	-17.9	-7.0%
COc1ccccc1-n1c(N)c(C(N)=O)sc1=S	28.2µM*	-20.3	28.2µM*
CC1=C(C)CC(c2ccccc2)C(C(=O)c2ccccc2O)C1 (configuration not stated)	-1.3%[13.5 µM]	.	.
O=C(c1ccco1)N1N=C(C2CCCCC2)CC1(O)C(F)(F)F (configuration not stated)	6.31µM*	.	.
CCCCCC1(C(=O)OCC)CC(CSC(=N)N)OC1=O (configuration not stated)	-9.9%	.	.
CC1Cc2ccccc2N1C(=O)Cn1c(=O)oc2cc(S(=O)(=O)NC3CCCC3)ccc21 (configuration not stated)	7.7%	?	12.6µM*
CC1CC(C)(C)NC(=O)O1 (configuration not stated)	-7.6%	4.2	-2.4%
O=C(CN(CC1CCCO1)S(=O)(=O)c1ccc(S(=O)(=O)NCC2CCCO2)cc1)Nc1ccccc1 (configuration not stated)	-4.4%	?	2.9%
CC(C)CCN1CCN(C2CCN(c3ccccc3)CC2)CC1CCO (configuration not stated)	4.0%	.	.
O=S(=O)(Nc1ccc(S(=O)(=O)N2CCOCC2)cc1)c1ccccc1	5.2%	-10.0	2.0%
COc1ccc2sc3ccccc3c(=O)c2c1	?	-25.3	-28.2%
O=C(N/N=C/c1ccccc1)c1sccc1OCc1ccc(F)cc1	-8.1%	-11.7	-10.6%
CCCCC[C@H](O)/C=C/C=C\C/C=C\CCCCCCC(=O)O	0.6%	.	-4.6%
O=C(CN1CCCCC1)Nc1ccc(S(=O)(=O)N2CCCCCC2)cc1	0.6%	9.9	-1.3%
COc1ccc(Oc2ncc3nc(-c4cccs4)c(=O)n(Cc4cccs4)c3n2)cc1	4.9%	.	-21.8%
CC(C)CNC(=O)COc1ccccc1[N+](=O)[O-]	0.6%	-8.6	.
CC(=O)c1ccc[nH]1	0.8%	.	-8.5%
CS(=O)(=O)N(CC(=O)Nc1ccccc1Cl)c1ccc(Cl)cc1	1.7%	.	.
O=S(=O)(NC1CCc2ccccc21)c1ccc(S(=O)(=O)N2CCCC2)cc1 (configuration not stated)	14.1µM*	-7.5	-6.5%
SMILES	ALDH1A1 block	PNC assembly inh	HPGD inh
O=C(Cc1ccccc1)c1nnc(-c2ccccc2)o1	8.91µM*	.	.
CCc1ccc(C(=O)NCC2COc3ccccc3O2)o1 (configuration not stated)	-9.7%	30.0	17.8µM*
O=[N+]([O-])c1ccc(Nc2ccc(N3CCOCC3)cc2)c([N+](=O)[O-])c1	-9.3%	.	.
Cc1cccc(NC(=O)c2cc(-c3ccco3)nc3ccccc23)n1	?	-2.5	?
CCN(CC)C(=O)C1CCCN(Cc2ccccc2F)C1 (configuration not stated)	-10.1%	15.3	-7.7%
O=C(CN1C(=O)c2ccccc2C1=O)[C@@H](O)CN1C(=O)c2ccccc2C1=O	?	.	1.6%
COc1ccc(S(=O)(=O)N(C)c2ccc(C(=O)NC3CCCC3)cc2)cc1	-7.5%	.	.
CC(=O)Oc1cc(-c2coc3cc(OC(C)=O)c(OC(C)=O)c(OC(C)=O)c3c2=O)cc(OC(C)=O)c1OC(C)=O	?	.	7.94µM*
CCCn1c(SCC(=O)c2ccc3c(c2)OCCO3)nnc1-c1ccco1	-5.9%	21.0	-3.1%
Cc1c(NC(=O)COC(=O)c2cc(-c3ccc(-c4ccccc4)cc3)nc3ccccc23)c(=O)n(-c2ccccc2)n1C	i	-113.0*	?
CCCCN(C(C)=O)c1c(N)n(CCC)c(=O)n(CC(=O)Nc2cc(Cl)cc(Cl)c2)c1=O	5.2%	.	.
O=C(CSC1=NCCS1)NC(NC(=O)CSC1=NCCS1)c1ccccc1	5.4%	.	.
CC(=O)c1cccc(NC(=O)c2c(C)nn(-c3ccccc3)c2Cl)c1	-10.2%	.	.
N#C/C(=C/c1ccc(N2CCOCC2)o1)c1nc2ccccc2[nH]1	-5.7%	?	-7.8%
Cc1nn(-c2ccccc2)c(Cl)c1C(=O)NCCN(C)C	-5.8%	.	.
CC(C)CN1C(=O)C(=Nc2cccnc2)c2ccccc21	1µM*	.	.
COc1ccc(CCNC(=O)CSc2ccc(-c3ccco3)nn2)cc1	3.16µM*	.	.
